Source: PubChem BioAssay (Tox21)
Results filed as inconclusive are left out. Activity calls are given as the source filed them. Unless noted, the call rests on the fitted dose curve; in most records, active means well fitted curve in the direction sought with a large enough effect in the repeat runs; inconclusive means weak or mixed curves; inactive means flat fitted curve, though single readings scatter.

Assays:
[1] = qHTS assay to test for compound auto fluorescence at 535 nm (green) in HEK293 cells (AID 720680)
[2] = qHTS assay to test for compound auto fluorescence at 460 nm (blue) in HEK293 cell free culture (AID 720681)
Method in brief: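 Test compounds were pinned into cell-free culture medium (DMEM with 10% FBS) and fluorescence was read directly at Ex/Em 405/460 nm. Signals were expressed as fluorescence equivalents of triamterene, with DMSO vehicle as control.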

[3] = qHTS assay to test for compound auto fluorescence at 535 nm (green) in HEK293 cell free culture (AID 720682)
Method in brief: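 Using fluorescein as calibrant, autofluorescence was quantified at 485/535 nm in cell-free DMEM containing 10% FBS after pintool addition of compound or vehicle.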

[4] = qHTS assay to test for compound auto fluorescence at 590 nm (red) in HEK293 cell free culture (AID 720683)
Method in brief: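 Tox21 10K library compounds were pinned into cell-free DMEM with 10% FBS and fluorescence was read at excitation 540 nm. Activity is expressed as Rose Bengal sodium equivalency.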

[5] = qHTS assay to test for compound auto fluorescence at 590 nm (red) in HepG2 cell free culture (AID 720684)
Method in brief: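 Readout: intrinsic compound fluorescence at 590 nm emission after 540 nm excitation, scaled to Rose Bengal sodium. Matrix was cell-free MEM with 10% FBS; DMSO vehicle wells served as control.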

[6] = qHTS assay to test for compound auto fluorescence at 460 nm (blue) in HepG2 cell free culture (AID 720685)
Method in brief: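 Cell-free plates of MEM plus 10% FBS received 23 nL compound or DMSO vehicle; blue-channel (405/460 nm) intensity scored against triamterene as reference fluorophore.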

[7] = qHTS assay to test for compound auto fluorescence at 535 nm (green) in HepG2 cell free culture (AID 720686)
[8] = qHTS assay to test for compound auto fluorescence at 460 nm (blue) in HepG2 cells (AID 720687)
Method in brief: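 Cells (2,000/well in MEM with 10% FBS) attached overnight at 37 C, then were exposed to compound or DMSO for 1 hr at 37 C, 5% CO2. Fluorescence read at Ex/Em 405/460 nm, expressed as triamterene-equivalent signal.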

[9] = molecular target: Glucocorticoid receptor (Homo sapiens) (UniProt P04150); test: qHTS assay to identify small molecule agonists of the glucocorticoid receptor (GR) signaling pathway (AID 720691; active means well fitted activation curve with a large enough effect in the signal ratio in the repeat runs, not every such curve was filed as active; the % refers to the signal ratio)
Chain of Glucocorticoid receptor (Homo sapiens) (P04150 whole entry, looked up): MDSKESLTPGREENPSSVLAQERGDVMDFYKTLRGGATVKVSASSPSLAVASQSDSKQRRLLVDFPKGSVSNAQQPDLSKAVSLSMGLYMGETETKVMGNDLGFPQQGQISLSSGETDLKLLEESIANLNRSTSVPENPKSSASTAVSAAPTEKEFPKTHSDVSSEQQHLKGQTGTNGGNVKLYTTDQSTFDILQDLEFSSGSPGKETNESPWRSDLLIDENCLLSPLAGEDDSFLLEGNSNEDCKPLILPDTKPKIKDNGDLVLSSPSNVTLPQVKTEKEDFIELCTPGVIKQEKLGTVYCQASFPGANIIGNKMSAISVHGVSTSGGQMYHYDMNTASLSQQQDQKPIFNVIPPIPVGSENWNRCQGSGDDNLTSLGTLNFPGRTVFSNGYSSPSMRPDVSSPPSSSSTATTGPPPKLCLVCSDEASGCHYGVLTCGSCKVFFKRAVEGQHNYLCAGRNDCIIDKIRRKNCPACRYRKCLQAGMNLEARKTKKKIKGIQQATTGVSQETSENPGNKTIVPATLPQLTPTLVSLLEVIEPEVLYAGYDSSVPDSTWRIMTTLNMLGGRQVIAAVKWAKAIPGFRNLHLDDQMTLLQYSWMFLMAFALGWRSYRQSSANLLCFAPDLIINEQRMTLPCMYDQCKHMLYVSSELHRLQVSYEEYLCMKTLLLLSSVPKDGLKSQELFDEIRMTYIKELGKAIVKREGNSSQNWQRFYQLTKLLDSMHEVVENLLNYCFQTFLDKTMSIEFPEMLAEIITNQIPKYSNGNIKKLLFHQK
Method in brief: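 Steps: seed GR-bla HeLa cells, incubate 4 h at 37 C/5% CO2; pin-transfer DMSO-dissolved compounds; incubate 18 h at 37 C; add LiveBLAzer B/G FRET substrate; after 2 h at room temperature, measure fluorescence.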

[10] = molecular target: Glucocorticoid receptor (Homo sapiens) (UniProt P04150); test: qHTS assay to identify small molecule antagonists of the glucocorticoid receptor (GR) signaling pathway (AID 720692; active means well fitted inhibition curve with a large enough effect in the signal ratio in the repeat runs, not every such curve was filed as active; the % refers to the signal ratio)
Method in brief: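 Antagonism was scored as loss of dexamethasone-driven (5 nM final) reporter signal in HeLa cells bearing a glucocorticoid response element–beta-lactamase construct, after 18 h compound exposure at 37 C and 2 h FRET substrate loading.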
On the % scale 0 is the no-effect control and ±100 the full control effect.

O=[N+]([O-])c1ccc(Nc2ccc(Nc3ccccc3)c(S(=O)(=O)O)c2)c([N+](=O)[O-])c1
inactive: outcome [1] | Potency [2] | outcome [3] | outcome [4] | outcome [5] | Potency [6] | outcome [7] | Potency [8] | Potency [9]

O=C1Cc2ccccc2N1c1c(Cl)cccc1Cl
inactive: outcome [1] | Potency [2] | outcome [3] | outcome [4] | outcome [5] | Potency [6] | outcome [7] | Potency [8]

COc1cc(C(=O)NCCCCCC(=O)O)cc(OC)c1OC
inactive: outcome [1] | Potency [2] | outcome [3] | outcome [4] | outcome [5] | Potency [6] | outcome [7] | Potency [8] | Potency [9] | Potency [10]

CN1CCCC(n2nc(Cc3ccc(Cl)cc3)c3ccccc3c2=O)CC1 (configuration not stated)
inactive: outcome [1] | Potency [2] | outcome [3] | outcome [4] | outcome [5] | Potency [6] | outcome [7] | Potency [8] | Potency [9] | Potency [10]

Oc1cccc(O)c1O
inactive: outcome [1] | Potency [2] | outcome [3] | outcome [4] | outcome [5] | Potency [6] | outcome [7] | Potency [8] | Potency [9] | Potency [10]

O=C(O)C[C@H](NC(=O)OCc1ccccc1)C(=O)O
inactive: outcome [1] | Potency [2] | outcome [3] | outcome [4] | outcome [5] | Potency [6] | outcome [7] | Potency [8] | Potency [9]

O[C@@H]1CO[C@H]2[C@@H]1OC[C@@H]2O
inactive: outcome [1] | Potency [2] | outcome [3] | outcome [4] | outcome [5] | Potency [6] | outcome [7] | Potency [8] | Potency [9]

O=c1c(O)c(-c2ccc(O)cc2)oc2cc(O)cc(O)c12
inactive: outcome [1] | Potency [2] | outcome [3] | outcome [4] | outcome [5] | Potency [6] | outcome [7] | Potency [8] | Potency [9]

CC1=C(Br)C(=O)C(Br)=C/C1=C(/c1ccccc1S(=O)(=O)O)c1cc(Br)c(O)c(Br)c1C
inactive: outcome [1] | Potency [2] | outcome [3] | outcome [4] | outcome [5] | Potency [6] | outcome [7] | Potency [8] | Potency [9] | Potency [10]

CCOc1ccc(Cc2nccc3cc(OCC)c(OCC)cc23)cc1OCC
inactive: fluorescence, % of fluorescein [1] -0.066% [at 18.6 µM] | fluorescence, % of fluorescent control [2] 0.019% [at 18.6 µM] | activity change [3] 0.0026% [at 18.6 µM] | fluorescence, % of fluorescent control [4] 0.116% [at 18.6 µM] | fluorescence, % of Rose Bengal [5] 0.0721% [at 18.6 µM] | fluorescence, % of fluorescent control [6] -0.0254% [at 18.6 µM] | fluorescence, % of fluorescein control [7] 0.0297% [at 18.6 µM] | fluorescence, % of fluorescent control [8] -0.0004% [at 18.6 µM] | Potency [9]

Cc1ccccc1N=C(N)Nc1ccccc1C
inactive: outcome [1] | Potency [2] | outcome [3] | outcome [4] | outcome [5] | Potency [6] | outcome [7] | Potency [8] | Potency [9]

CCCCN1CCCC1C(=O)Nc1c(C)cc(C)cc1C (configuration not stated)
inactive: outcome [1] | Potency [2] | outcome [3] | outcome [4] | outcome [5] | Potency [6] | outcome [7] | Potency [8] | Potency [9] | Potency [10]

CC(CCC(=O)O)C(=O)O (configuration not stated)
inactive: outcome [1] | Potency [2] | outcome [3] | outcome [4] | outcome [5] | Potency [6] | outcome [7] | Potency [8] | Potency [9] | Potency [10]

Brc1cc2ccccc2c2ccccc12
inactive: outcome [1] | Potency [2] | outcome [3] | outcome [4] | outcome [5] | Potency [6] | outcome [7] | Potency [8] | Potency [9]

Oc1cc2c(cc1O)[C@H]1c3ccc(O)c(O)c3OC[C@@]1(O)C2
inactive: outcome [1] | Potency [2] | outcome [3] | outcome [4] | outcome [5] | Potency [6] | outcome [7] | Potency [8] | Potency [9]

C=C(C)[C@@H]1CCC2=CCC[C@@H](C)[C@]2(C)C1
inactive: outcome [1] | Potency [2] | outcome [3] | outcome [4] | outcome [5] | Potency [6] | outcome [7] | Potency [8] | Potency [9]

CN(C(=O)CN(CCO)CC(=O)N(C)C(C)(C)Cc1ccccc1)C(C)(C)Cc1ccccc1
inactive: fluorescence, % of fluorescein [1] 0.0843% [at 18.6 µM] | fluorescence, % of fluorescent control [2] 0.0268% [at 18.6 µM] | activity change [3] -0.0126% [at 18.6 µM] | fluorescence, % of fluorescent control [4] 0% [at 18.6 µM] | fluorescence, % of Rose Bengal [5] 0.844% [at 18.6 µM] | fluorescence, % of fluorescent control [6] -0.036% [at 18.6 µM] | fluorescence, % of fluorescein control [7] 0.0894% [at 18.6 µM] | fluorescence, % of fluorescent control [8] 0.0182% [at 18.6 µM] | Potency [9]

OCCN1CCN(CCCN2c3ccccc3Sc3ccc(Cl)cc32)CC1
inactive: fluorescence, % of fluorescein [1] -0.0167% [at 18.6 µM] | fluorescence, % of fluorescent control [2] -0.0053% [at 18.6 µM] | activity change [3] -0.0092% [at 18.6 µM] | fluorescence, % of fluorescent control [4] 0.0511% [at 18.6 µM] | fluorescence, % of Rose Bengal [5] -0.146% [at 18.6 µM] | fluorescence, % of fluorescent control [6] 0.0187% [at 18.6 µM] | fluorescence, % of fluorescein control [7] 0.137% [at 18.6 µM] | fluorescence, % of fluorescent control [8] 0.0774% [at 18.6 µM] | Potency [9] | Potency [10]

NNC(=O)CP(=O)(c1ccccc1)c1ccccc1
inactive: outcome [1] | Potency [2] | outcome [3] | outcome [4] | outcome [5] | Potency [6] | outcome [7] | Potency [8] | Potency [9] | Potency [10]

CC(=O)N/N=C/c1ccc([N+](=O)[O-])o1
inactive: outcome [1] | Potency [2] | outcome [3] | outcome [4] | outcome [5] | Potency [6] | outcome [7] | Potency [8] | Potency [9]

COc1ccccc1Oc1c(NS(=O)(=O)c2ccc(C(C)(C)C)cc2)nc(-c2ncccn2)nc1OCCO
inactive: outcome [1] | Potency [2] | outcome [3] | outcome [4] | outcome [5] | Potency [6] | outcome [7] | Potency [8] | Potency [9] | Potency [10]
